15-hLO inh: qHTS Assay for Inhibitors of 15-hLO (15-human lipoxygenase); hit rate 1.4% among 74,000; Potency, µM (doses to about 57.1 µM), most hits filed as inhibitors; Polyunsaturated fatty acid lipoxygenase ALOX15 (Homo sapiens), P16050; purified 15hLO-1, xylenol orange hydroperoxide absorbance; note: nearly all actives have a fitted effect of over 55% in size
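Quantitative HTS in 25 mM Hepes pH 7.5 containing 0.01% Triton X-100: human 15hLO-1 at 40 nM, arachidonic acid at 50 uM, 6 min turnover. Product quantified via ferrous oxidation/xylenol orange, 573:405 nm absorbance ratio.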
Hsp90 Hop PPI: qHTS Assay for Disrupters of an Hsp90 Co-Chaperone Interaction; hit rate 0.44% among 71,000; AID 595, 2007; AlphaScreen TPR2A-His6 binding biotin-Hsp90 C-terminal peptide; Potency, µM (highest dose often 57 µM); active = well fitted curve in either direction with a large enough effect; inconclusive = small, poorly fitted or top-dose-only effect, or another doubt
YjeE inh: qHTS Assay for Inhibitors of YjeE | purified YjeE enzyme, qHTS inhibition assay | Potency, µM | hit rate 0.05% among 71,000
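Purified YjeE (10 uM) with BODIPY Texas Red-labeled ADP probe (2 uM); compounds pin-transferred, 15 min at room temperature. Binding inhibition read as decreased fluorescence polarization; ADP titration as control.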
Pol III holo inh: qHTS Assay for Inhibitors of DNA Polymerase III Holoenzyme System. reconstituted DNA polymerase III holoenzyme replication, biochemical. Potency, µM (doses to about 57.1 µM). hit rate 0.25% among 71,000
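Reconstituted *E. coli* holoenzyme (0.35 nM Pol III, 1 nM beta, 154 nM SSB, 2 nM primase) was preincubated with compound for 15 min at RT. Synthesis on 1.4 nM ssM13Gori ran 35 min, then was stopped with PicoGreen/EDTA and read as dsDNA fluorescence.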
ERK AVP block: qHTS Assay for Inhibitors of the ERK Signaling Pathway using a Homogeneous Screening Assay; Potency, µM (titrated, usually from 57.5 µM), hits mostly inhibitors; HEK293-V1b, vasopressin-stimulated pERK AlphaScreen; AID 995, 2007; hit rate 0.99% among 72,000; note: nearly all actives have a fitted effect of over 55% in size
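HEK293 cells stably expressing V1b receptor, seeded overnight in 1% FBS, were treated with compounds for 30 min at 37C, then stimulated 5 min with 25 nM vasopressin; phospho-ERK read by AlphaScreen SureFire after lysis.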
Tau filament bind: qHTS Assay for Tau Filament Binding | recombinant tau filaments, thioflavin S fluorescence, 15 h; filaments grown with octadecylsulfate alongside compound | Potency, µM (top dose mostly 57.1 µM) | hit rate 2% among 71,000;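 note: actives lower thioflavin S fluorescence by blocking filaments or displacing dye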
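Recombinant tau protein (human, 1 uM final) plus 30 uM ODS in HEPES pH 7.4 with NaCl, DTT and thioflavine S. Compound present from the start; fluorescence at 510 nm after 15 h, 37 C.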
Hsp90-TPR2A inh: Confirmation Concentration-Response Assay and Counterscreen for Disrupters of an Hsp90 Co-Chaperone Interaction. shares compounds with Hsp90 Hop PPI. AlphaScreen TPR2A-His6 / biotin-Hsp90 peptide binding. activity, negative = inhibition, % at 40 µM or 46 µM, hits read low. hit rate 100% among 45. AID 632, 2007;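 active = compound lowering the Hsp90 and TPR2A binding signal, whether or not the linker counterscreen also flagged it as an artifact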
Tau ThS bind: Tau ThS binding assay | shares compounds with Tau filament bind | recombinant tau filaments, Thioflavin S fluorescence displacement | Potency, µM | hit rate 40% among 60; calls by dose curve
aSyn ThS bind: Alpha-synuclein ThS binding assay; shares compounds with Tau filament bind; recombinant alpha-synuclein fibrils, ThS fluorescence displacement; Potency, µM; hit rate 40% among 60; AID 937, 2007; calls by dose curve
Abeta ThS bind: Beta amyloid ThS binding assay; Abeta1-42 fibrillization, thioflavin S fluorescence, overnight 37 C; shares compounds with Tau filament bind; hit rate 50% among 60; Potency, µM; calls by dose curve
Hits are given with their value. A selection: hits, their analogues and other compounds. The true share with any hit is near 4.2%. Unless noted, calls come from the whole dose curve; as a rule, active = well fitted curve in the direction sought with a large enough effect; inconclusive = small, poorly fitted or top-dose-only effect, or another doubt; inactive = no such curve, though single readings can be large; an effect the other way counts as inactive or inconclusive.

What do the screens show for `CCn1nc(-c2ccccc2)nc2c(=O)n(C)c(=O)nc1-2`?
15-hLO inh: inactive; Hsp90 Hop PPI: 1.26µM; YjeE inh: inactive; Pol III holo inh: inactive; ERK AVP block: inactive; Tau filament bind: inactive; Hsp90-TPR2A inh: active

How did COc1cc2c3cc1Oc1c(OC)c(OC)cc4c1C(Cc1cccc(c1)Oc1ccc(c(O)c1)CC3N(C)CC2)N(C)CC4 (stereo unspecified) do in these assays?
15-hLO inh: inactive; ERK AVP block: inactive

What do the screens show for `O=[N+]([O-])CCO`?
15-hLO inh: inactive; Hsp90 Hop PPI: inactive; YjeE inh: inactive; Pol III holo inh: inactive; ERK AVP block: inactive; Tau filament bind: inactive

What do the screens show for `Cn1nc(-c2ccccc2)nc2c(=O)n(C)c(=O)nc1-2`?
Hsp90-TPR2A inh: active

How did Oc1ccc2c3c1O[C@H]1c4oc5ccccc5c4C[C@]4(O)[C@H](C2)N(CC2CC2)CC[C@@]314 do in these assays?
15-hLO inh: inactive; Hsp90 Hop PPI: inactive; YjeE inh: inactive; Pol III holo inh: inactive; ERK AVP block: inactive; Tau filament bind: inconclusive

What do the screens show for `O=C(NC(=O)c1ccccc1Cl)Nc1ccc(OC(F)(F)F)cc1`?
15-hLO inh: inactive; ERK AVP block: inactive

Results for COc1cc(OC)c(/C=C2/C(=O)Nc3ccccc32)c(OC)c1 ?
15-hLO inh: inactive; Hsp90 Hop PPI: inactive; YjeE inh: inactive; Pol III holo inh: inactive; ERK AVP block: inconclusive; Tau filament bind: inactive; Tau ThS bind: inactive; aSyn ThS bind: inactive; Abeta ThS bind: inactive

Screens as filed in PubChem.
